# The sample as a whole holds a higher share of hits than the screen did.
# AmpC no deterg – qHTS Inhibitors of AmpC Beta-Lactamase (assay without detergent) | P00811 | AmpC nitrocefin hydrolysis, absorbance 480 nm, 0.0001% Triton | Potency, µM (titrated, usually from 57.1 µM), inactives show top-dose activity change, negative = inhibition, actives largely listed as inhibitors | 0.52% of 330,000 active | AID 485341, 2010; active = well fitted curve in the direction sought with a large enough effect; inconclusive = small, poorly fitted or top-dose-only effect, or another doubt; inactive = no such curve, though single readings can be large; an effect the other way counts as inactive or inconclusive;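 note: potency is the fitted concentration of half-maximal effect; plate controls were no compound for no effect and no enzyme for full effect; nearly all actives have a fitted effect of over 20% in size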
# Target sequence (P00811 whole entry, looked up): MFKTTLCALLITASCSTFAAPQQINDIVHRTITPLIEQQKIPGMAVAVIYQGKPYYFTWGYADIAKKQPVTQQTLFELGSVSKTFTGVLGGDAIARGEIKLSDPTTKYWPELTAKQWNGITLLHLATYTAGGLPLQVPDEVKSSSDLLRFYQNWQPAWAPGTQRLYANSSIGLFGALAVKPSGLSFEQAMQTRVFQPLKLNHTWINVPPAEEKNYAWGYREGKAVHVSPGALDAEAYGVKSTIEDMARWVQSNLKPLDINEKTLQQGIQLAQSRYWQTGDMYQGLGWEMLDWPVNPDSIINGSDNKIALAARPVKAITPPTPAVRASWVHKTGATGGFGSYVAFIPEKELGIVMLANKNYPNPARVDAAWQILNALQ
#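 20 mM phosphate pH 7.0 + 0.01% (detergent screen) or 0.0001% Triton X-100; 5.3 nM AmpC reagent; cpd preinc 15 min RT; nitrocefin (800 uM stock) to start; A480 q20 s × 4 min; Activity was normalised to no-enzyme and no-compound control wells.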
# AmpC inh detg – qHTS Inhibitors of AmpC Beta-Lactamase (assay with detergent). P00811. AmpC hydrolysis of nitrocefin, absorbance 480 nm, 0.01% Triton. Potency, µM (series often up to 114 µM), inactives show top-dose activity change, negative = inhibition, actives largely listed as inhibitors. 0.041% of 370,000 active. AID 485294, 2010; active = well fitted curve in the direction sought with a large enough effect; inconclusive = small, poorly fitted or top-dose-only effect, or another doubt; inactive = no such curve, though single readings can be large; an effect the other way counts as inactive or inconclusive;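 note: potency is the fitted concentration of half-maximal effect; 0% = no-compound wells and -100% = no-enzyme wells; nearly all actives have a fitted effect of over 25% in size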
#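 20 mM phosphate pH 7.0 + 0.01% (detergent screen) or 0.0001% Triton X-100; 5.3 nM AmpC reagent; cpd preinc 15 min RT; nitrocefin (800 uM stock) to start; A480 q20 s × 4 min; Activity was normalised to no-enzyme and no-compound control wells.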
# NS1 function inh – qHTS Assay for Inhibitors of Influenza NS1 Protein Function; 0.4% of 270,000 active; Potency, µM (highest dose often 46.1 µM), for inactives: top-dose activity, positive = more growth; AID 2326, 2010; note: potency is the fitted concentration of half-maximal effect; actives are rising curves; nearly all actives have a fitted effect of over 50% in size
#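 OD600 was taken as the measure of yeast growth restored by compound in an NS1-expressing S. cerevisiae strain. Cells had been washed out of glucose medium and diluted 1:100 into galactose -URA medium, pH 6.0.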
# CHX counter – Cycloheximide Counterscreen for Small Molecule Inhibitors of Shiga Toxin. max response, %. cell reporter, cycloheximide protein synthesis inhibition counterscreen. 12% of 300,000 active; in the data active = max response mostly above about 13%, no sharp cut-off; inactive = mostly below about 14%; note: read at 38.3 µM for the half of the compounds with a filed dose; 0% is about no effect
# Shiga toxin inh – A qHTS for Small Molecule Inhibitors of Shiga Toxin | 9.2% of 290,000 active | Vero cells, Shiga toxin protein synthesis inhibition reporter | AID 2315, 2010 | inhibition, % at 38.7 µM; in the data active = inhibition mostly above about 28%, no sharp cut-off; inactive = mostly below about 43%; note: 0% is about no effect
# NS1 inh valid – Assay for Inhibitors of Influenza NS1 Protein Function: Hit Validation | activity change, negative = inhibition, % at 32.9 µM | shares compounds with NS1 function inh | influenza NS1 function cell assay, 15-point titration | 1,400 tested, under 10 active; note: 0% is about no effect
# Flu PR8 replic – Assay for Inhibitors of Influenza NS1 Protein Function: Influenza virus replication assay in MDCK cells infected with virus A/PR/8/34; 30% of 95 active; AID 504647, 2011; shares compounds with NS1 function inh; virus titer (log TCID50), log10 TCID50 at 5 µM; MDCK infected influenza A/PR/8/34, virus titer TCID50; hits give low values; call rule not given here
# An asterisk follows results filed as active; u = inconclusive; x = not tested or not shown; [ ] = dose if it differs, or a comment. Unless noted, calls come from the whole dose curve.
SMILES,AmpC no deterg,AmpC inh detg,NS1 function inh,CHX counter,Shiga toxin inh,NS1 inh valid,others
COc1ccc(OCC(O)CNC(=O)c2ccc(OC)cc2)cc1 (stereo unspecified),-9%[2.29 µM],-1%,-1%,-4,4,x,
COc1ccc(Nc2nc(C)cc(C)c2C(N)=O)cc1,-6%,u,1%,-5,-2,x,
COc1cc(NC(=S)N2CCC(C(O)(c3ccccc3)c3ccccc3)CC2)cc(OC)c1,0%,u,4.5µM*,2,-7,13,
CC(Sc1ccc(Cl)cc1)C(=O)NNC(=O)c1ccco1 (stereo unspecified),-1%,x,x,x,x,x,
Cc1[nH]n(-c2cccc3ccccc23)c(=O)c1/C=N/c1sc2c(c1C#N)CCC2,-25%,2%,2.2µM*,-1,-12,-9,Flu PR8 replic=8.5
CCC(C)NC(=O)c1c(N)n(/N=C/c2ccccn2)c2nc3ccccc3nc12 (stereo unspecified),-2%,4%,11µM*,8,10,u,
Cn1c(N2CCN(C(c3ccccc3)c3ccccc3)CC2)nc2c1c(=O)[nH]c(=O)n2C,1%,u,2%,2,-7,x,
COC(=O)c1c(NC(=O)CN2C(=O)c3ccccc3C2=O)sc(Cc2ccc3c(c2)OCO3)c1C,-59%,u,10µM*,-4,-11,-37,
CCC(C)OC(=O)c1[nH]c2c(c1C)C(=O)CC(c1ccc(N(C)C)cc1)C2 (stereo unspecified),-3%,u,10µM*,41*,57*,-24,
CNC(=O)c1cc2cc(OC)ccc2n1CCN(C)C,-4%,3%,3.5µM*,-4,-3,1,
Cn1c(SCC(=O)Nc2cccc3ccccc23)nc(O)cc1=O,u,u,3.5µM*,-3,10,24,
COc1ccc(CCNC(=O)COC(=O)c2ccccn2)cc1,-11%,x,x,x,x,x,
Cc1ccc(S(=O)(=O)NCC(=O)OCc2cc(=O)oc3cc(C)ccc23)cc1,-11%,-3%,x,x,x,x,
COC(=O)CCCNC(=O)CN1CC(c2ccccc2)CC1=O (stereo unspecified),-10%,u,u,-2,17,5,
COc1ccccc1/C=N/NC(=O)c1[nH]c(C)c(C(=O)N/N=C/c2ccccc2OC)c1C,-10%,2%,u,4,-4,u,
COc1cc(NC(=O)c2ccccc2)c(OC)cc1NC(C)=O,-14%,-10%,u,-2,-4,1,
COc1ccc(OC)c(NC(=O)c2cc(-c3cc(C)ccc3O)n[nH]2)c1,-29%,5%,-2%,-2,36,x,
Cc1cccc(C(=O)NNc2ncnc3c2cnn3-c2ccc(C)c(Cl)c2)c1,x,0%,x,x,x,x,
COc1cccc(C(=O)Nc2ncc3c(n2)CC(c2ccc(OC)cc2OC)CC3=O)c1 (stereo unspecified),-3%,-11%,10µM*,-2,13,-24,
C/C(=N/NS(=O)(=O)c1ccc(C)cc1)c1cccc(NC(=O)c2cccc(Cl)c2)c1,-31%,-7%,12%,-15,11,x,
O=C(CCc1nc2ccccc2c(=O)[nH]1)NC1CCN(Cc2ccccc2)CC1,-11%,-12%,4%,-5,-2,x,
COc1ccccc1C(=O)NCCn1cc(SCC(=O)Nc2nnc(C)s2)c2ccccc21,53%,5%,13µM*,-4,-8,11,
CCOc1ccc(C2=Nc3ccccc3C(c3ccc(N4CCOCC4)cc3)=NN2)cc1,39%,-14%,u,46*,163*,19,Flu PR8 replic=7.5*
O=C(Cn1c(=O)cnc2ccccc21)NC1CCC(O)CC1 (stereo unspecified),-14%,0%,x,x,x,x,
CCCCOc1ccccc1NC(=O)c1ccc(=O)[nH]c1,-18%,3%,u,-1,-8,1,
SMILES,AmpC no deterg,AmpC inh detg,NS1 function inh,CHX counter,Shiga toxin inh,NS1 inh valid,others
Cc1ccc(S(=O)(=O)N2CCN(C(=O)CC(C)n3cncn3)CC2)cc1C (stereo unspecified),-1%,2%,u,-4,-10,-9,
COc1cc(C)c(C(N)=O)c(OC)n1,-2%,2%,u,-1,-10,1,
C#CCn1c(=NC(=O)c2cc(Cl)sc2Cl)sc2cc(S(N)(=O)=O)ccc21,-12%,0%,10µM*,13,36,17,
CCN(CC)C(=O)CSc1nc(N)c(C#N)c(-c2cccs2)c1C#N,-16%,-12%,3%,-4,-8,x,
Nc1cc(=O)[nH]n1C1CCN(c2ccccc2)CC1,-4%,7%,14µM*,-4,3,27,
C=CCNC(=O)/C(C#N)=C/c1cn(-c2ccccc2)nc1-c1ccc(OC)c([N+](=O)[O-])c1,17%,14%,u,-3,12,30,
CC[C@@H](C)[C@H]1O[C@]2(CC[C@@H]1C)C[C@@H]1C[C@@H](C/C=C(\C)[C@@H](O[C@H]3C[C@H](OC)[C@@H](O[C@H]4C[C@H](OC)[C@@H](O)[C@H](C)O4)[C@H](C)O3)[C@@H](C)/C=C/C=C3\CO[C@@H]4[C@H](O)C(C)=C[C@@H](C(=O)O1)[C@]34O)O2,x,x,7.1µM*,x,x,-1,
CCn1c(CNC(=O)C2CCCCC2)cc2ccccc21,-7%,-3%,u,1,20,-7,
CC(=O)c1ccc2c(c1)C1C(Cl)C(Sc3ccccc3[N+](=O)[O-])CC1C(c1ccccc1[N+](=O)[O-])N2 (stereo unspecified),u,-5%,2µM*,4,8,11,
C1=C(CCNC2=NCCCCC2)CCCC1,1%,13%,20µM*,18,22,-11,
C=CCNC(=O)/C(=C\C=C\c1ccccc1)NC(=O)c1ccc(OCCCC)cc1,35%,0%,11µM*,0,15,u,
Fc1ccc2c(c1)C(c1ccncc1)=NNC(c1ccc(Cl)cc1)=N2,-26%,-2%,-48%,3,18,x,
COc1ccc(NC(=O)CC(=O)Nc2ccc(OC)cc2OC)c(OC)c1,-2%,-17%,u,1,-10,2,
CCOc1ccc(C2=Nc3ccc(Br)cc3C(c3ccc(N4CCOCC4)cc3)=NN2)cc1,27%,u,u,44*,56*,-7,
Cc1cc(C)cc(NS(=O)(=O)c2ccc3[nH]cc(C(=O)N4CCc5ccccc54)c(=O)c3c2)c1,-25%,-3%,22µM*,1,-8,11,
O=C(Nc1ccc(OC(F)(F)F)cc1)c1nc2ccccc2nc1N1CCCCC1,x,-7%,x,x,x,x,
COc1ccc(C(=O)Oc2cc(/C=N/NC(N)=S)ccc2OC)cc1,-54%,u,8.9µM*,-2,-10,-39,
O=S(=O)(N/N=C\c1ccc2c(c1)OCO2)c1ccccc1,-35%,-10%,-5%,8,8,x,
CCOc1cc(-c2ccc(OC(=O)c3ccc(Cl)cc3)c(OC)c2)cc(=O)c2c(C)oc(C)c12,x,-4%,x,x,x,x,
COc1cc(/C=C\C(=O)NCc2ccc3c(c2)cc(C)n3C)cc(OC)c1OC,36%,-1%,u,-3,23,3,
